Data on 20 compounds can be found in PubChem BioAssay (NCATS).

Assay [1] in a line: Validation screen for inhibitors of Lassa infection (AID 463096; calls by dose curve; also: potency is read from the fitted curve at half-maximal effect).
Assay [2] can be described thus: High Content Imaging Cell-Based qHTS for Inhibitors of the mTORC1 Signaling Pathway in MEF Cells (AID 2667). Also: potency is read from the fitted curve at half-maximal effect. In a few lines: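 Fixed-cell imaging of phospho-S6 (Ser235/236, Alexa-488) after 24 hrs of compound treatment at 37 degree Celsius. Signal was normalized to Hoechst, and thresholds from the highest and lowest wells split cells into % active versus % non-active.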
Background: Quantitative high-throughput screening tests each substance at several concentrations.

The target of assay [3] is Ubiquitin carboxyl-terminal hydrolase 2 (Homo sapiens) (UniProt O75604). The assay is described as follows: qHTS Validation Assay for Inhibitors of Ubiquitin-specific Protease USP2a Using CHOP2 as the Reporter (AID 463106). Also: potency is read from the fitted curve at half-maximal effect. In a few lines: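 Inhibition is expressed relative to NEM as the full-inhibition control, with concentration-response curves classed by fit quality, magnitude and activity. Enzyme (USP2 core, 10nM) meets 25nM Ub-CHOP2 after compound preincubation; readings are taken at 60min.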
Chain of Ubiquitin carboxyl-terminal hydrolase 2 (Homo sapiens) (O75604 whole entry, looked up): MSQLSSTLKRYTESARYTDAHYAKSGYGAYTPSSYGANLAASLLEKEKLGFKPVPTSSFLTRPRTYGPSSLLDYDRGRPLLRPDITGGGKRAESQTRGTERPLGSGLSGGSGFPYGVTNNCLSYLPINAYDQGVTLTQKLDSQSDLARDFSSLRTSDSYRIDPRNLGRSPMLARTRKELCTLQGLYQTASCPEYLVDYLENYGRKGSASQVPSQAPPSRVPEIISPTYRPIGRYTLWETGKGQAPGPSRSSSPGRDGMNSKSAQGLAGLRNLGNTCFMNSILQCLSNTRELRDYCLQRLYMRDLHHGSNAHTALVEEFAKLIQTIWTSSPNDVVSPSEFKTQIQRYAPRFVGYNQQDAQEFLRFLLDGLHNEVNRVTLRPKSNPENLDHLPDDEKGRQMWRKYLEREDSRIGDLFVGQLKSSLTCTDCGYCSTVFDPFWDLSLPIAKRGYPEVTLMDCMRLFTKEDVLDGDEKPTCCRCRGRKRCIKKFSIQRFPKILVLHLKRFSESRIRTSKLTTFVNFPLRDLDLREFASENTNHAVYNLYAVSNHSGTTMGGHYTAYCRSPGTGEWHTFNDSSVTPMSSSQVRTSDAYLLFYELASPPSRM

Assay [4] concerns the target Thioredoxin reductase 1, cytoplasmic (Rattus norvegicus) (UniProt O89049). The assay is described as follows: qHTS Assay for Inhibitors of Mammalian Selenoprotein Thioredoxin Reductase 1 (TrxR1) (AID 488773). Also: nearly all actives have a fitted effect of over 40% in size. Also: potency is read from the fitted curve at half-maximal effect. As to conditions: Potency: inhibition. In a few lines:
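Inhibition is scored from the loss of NADPH fluorescence between first and last reads of an 8-min kinetic run. Selenite (400 uM) was the substrate, added after 15 min compound preincubation at room temperature.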

Assay [5] addresses Flap endonuclease 1 (Homo sapiens) (UniProt P39748). The assay is described as follows: qHTS Validation Assay for the Inhibitors of Human Flap endonuclease 1 (FEN1) (AID 488816). Also: potency is read from the fitted curve at half-maximal effect. In a few lines:
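Steps: add FEN1 (10 nM reagent) or buffer only; pin compounds; hold 15 min at room temperature; start with substrate, 50 nM final; read at 0 and 15 min; correct, normalize and fit a four-parameter Hill curve.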

For assay [6], the target named is M-phase phosphoprotein 8 (Homo sapiens) (UniProt Q99549). The assay is described as follows: qHTS Validation Assay for Inhibitors for MPP8 Chromodomain Interactions with Methylated Histone Tails (AID 488949). Also: nearly all actives have a fitted effect of over 55% in size. Also: potency is read from the fitted curve at half-maximal effect. In a few lines:
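Chemiluminescent proximity assay: histidine-tag capture via nickel acceptor beads, biotin peptide via streptavidin donor beads. Protein and peptide each at 50 nM, pH 7.4, with 30 min incubations at room temperature for complex formation, compound exposure and bead binding.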

The target in assay [7] is Chromobox protein homolog 1 (Homo sapiens) (UniProt P83916). Nature of the assay: qHTS Validation Assay for Inhibitors of HP1-beta Chromodomain Interactions with Methylated Histone Tails (AID 488953). Also: nearly all actives have a fitted effect of over 50% in size. Also: potency is read from the fitted curve at half-maximal effect. In a few lines:
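AlphaScreen proximity signal from streptavidin donor and nickel chelate acceptor beads (final 10 ug/mL) after 30 min dark incubation. Compounds had 30 min at room temperature with preformed complex of 50 nM HP1-beta and 50 nM b-H3(1-18)K9me3 in PBS pH 7.4 with 0.01% Tween-20.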

Assay [8] is described as follows: Cytometric Cell-Based qHTS for Inhibitors of the mTORC1 Signaling Pathway in MEF (Tsc2-/-, p53-/-) Cells (AID 2660).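 Also: Tsc2 and p53 null MEFs carrying empty vector with compound for 24 h; percent of cells above a phospho-rpS6 to PI ratio cutoff in each well; series mostly up to about 38 µM.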 In a few lines: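 Percent of cells positive for normalized phospho-S6 staining is reported, with the cutoff set from rapamycin (7.5 nM) versus DMSO wells. Tsc2-/-, p53-/- MEFs received compound for 24 hrs.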
Assay [9] in a line: Cytometry Cell-Based qHTS for Inhibitors of the mTORC1 Signaling Pathway in MEF cells (AID 2668).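 Also: Tsc2-/- p53-/- mouse embryonic fibroblasts stably re-expressing wild-type Tsc2; percent cells positive for phospho-rpS6 Ser235/236 relative to propidium iodide stain; series mostly up to about 38 µM.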 In a few lines: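 In MEFs grown in DMEM + 10% FBS, a 24 hrs compound exposure preceded imaging of phospho-rpS6 Ser235/236 by laser-scanning cytometry.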
Assay [10] deals with Beta-2 adrenergic receptor (Homo sapiens) (UniProt P07550). Nature of the assay: qHTS validation assay of beta-arrestin-biased ligands of beta2-adrenergic receptor (AID 485366). In a few lines: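 Screening used a titration range of up to 46 microM in a beta-arrestin recruitment Tango luciferase assay. Cells in 1% FBS medium were treated 18 hr at 37 degrees C, and luminescence was normalized to %Activity.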
Chain of Beta-2 adrenergic receptor (Homo sapiens) (P07550 whole entry, looked up): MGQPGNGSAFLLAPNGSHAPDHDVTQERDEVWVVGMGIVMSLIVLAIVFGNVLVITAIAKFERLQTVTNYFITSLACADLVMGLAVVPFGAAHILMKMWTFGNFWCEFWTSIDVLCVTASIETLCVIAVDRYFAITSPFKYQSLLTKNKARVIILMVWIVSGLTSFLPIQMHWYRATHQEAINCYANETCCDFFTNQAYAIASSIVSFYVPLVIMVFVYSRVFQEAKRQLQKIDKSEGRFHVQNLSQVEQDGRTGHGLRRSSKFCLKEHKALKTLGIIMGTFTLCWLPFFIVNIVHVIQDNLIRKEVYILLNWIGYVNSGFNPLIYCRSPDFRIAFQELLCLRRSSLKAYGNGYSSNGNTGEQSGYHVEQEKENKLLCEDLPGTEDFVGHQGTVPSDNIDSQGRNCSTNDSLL

Assay [11] concerns the target ATP-dependent 6-phosphofructokinase (Trypanosoma brucei brucei) (UniProt O15648). The assay is described as follows: qHTS Validation Assay to Find Inhibitors of T. brucei phosphofructokinase (AID 485368). Also: potency is read from the fitted curve at half-maximal effect. Put shortly: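 PFK-generated ADP was measured after 45 min at room temperature using ADP-Glo. The reaction contained 0.5 mM F6P and 0.1 mM ATP.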
Assay [12] concerns the target Thioredoxin reductase 1, cytoplasmic (Rattus norvegicus) (UniProt O89049). Nature of the assay: qHTS Assay for Substrates of Mammalian Selenoprotein Thioredoxin Reductase 1 (TrxR1) (AID 488772).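 Also: series mostly up to about 57 µM; a drop in NADPH fluorescence below the no-compound background marks a TrxR1 substrate.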 Put shortly: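 In this dual-purpose format, potential substrates are identified from the first fluorescence read after selenite addition, not from the 8-minute delta. Rat enzyme is preincubated with NADPH and then with compound at ~22 deg C.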

In assay [13] the target is Methanococcus maripaludis chaperonin (MmCpn) (UniProt Q6LX38). The assay is described as follows: High-Throughput Screening for Modulators of Cytosolic Chaperonin Activity: MmCpn Primary Screen (AID 488978). Put shortly: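 HTRF readout (320 nm excitation, 590/665 nm emission) of ADP generated by 50 nM MmCpn hydrolysing 30 uM ATP during 10 min at 37C; compound preincubated 5 min RT.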
Chain of Methanococcus maripaludis chaperonin (MmCpn) (Q6LX38 1-543): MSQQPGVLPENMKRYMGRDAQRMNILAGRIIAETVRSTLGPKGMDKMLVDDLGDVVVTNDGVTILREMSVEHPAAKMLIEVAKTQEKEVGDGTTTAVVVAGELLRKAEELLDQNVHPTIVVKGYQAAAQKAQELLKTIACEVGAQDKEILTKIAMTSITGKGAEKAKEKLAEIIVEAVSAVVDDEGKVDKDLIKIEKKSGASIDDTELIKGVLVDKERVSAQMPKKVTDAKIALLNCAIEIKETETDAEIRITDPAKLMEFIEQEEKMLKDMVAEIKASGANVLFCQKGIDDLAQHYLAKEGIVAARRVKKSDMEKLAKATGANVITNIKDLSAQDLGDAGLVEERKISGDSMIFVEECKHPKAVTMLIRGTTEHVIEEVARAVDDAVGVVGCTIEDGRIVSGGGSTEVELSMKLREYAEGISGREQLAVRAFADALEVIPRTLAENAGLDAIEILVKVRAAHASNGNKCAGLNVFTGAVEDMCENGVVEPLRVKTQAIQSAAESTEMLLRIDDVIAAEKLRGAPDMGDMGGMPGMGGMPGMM

Assay [14] can be described thus: qHTS Validation Assay to Find Inhibitors of Chronic Active B-Cell Receptor Signaling (AID 485345; active = well fitted curve in the direction sought with a large enough effect in the main read-out, with a control signal flat, not every such curve was filed as active). Put shortly: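 TMD8 ABC-DLBCL cells with dox-inducible green luciferase–IκBα fusion and red native luciferase; compounds 46 uM–3 nM, 4 h at 37C with doxycycline in 0.5% FBS IMDM. Green/red ratio normalized to basal and 10 uM MG-132.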
Assay [15] addresses RecQ-like DNA helicase BLM (Homo sapiens) (UniProt P54132). The assay is described as follows: qHTS Validation Assay for Inhibitors of Bloom's syndrome helicase (BLM) (AID 2364). In a few lines: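 BLM 50 nM in 25 mM Tris-HCl pH 8.0, 5 mM NaCl, 2 mM MgCl2, 1 mM DTT, 0.01% Tween-20, 2.5 ug/ml poly(dI-dC); 15 min cpd preinc, RT. Start: 200 nM forked DNA + 2 mM ATP (final). TAMRA read, 2 reads 2 h apart.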

Results filed as inconclusive are left out. The source made the active and inactive calls. Unless noted, calls follow the shape of the dose curve; as a rule, active = well fitted curve in the direction sought with a large enough effect; inconclusive = small, poorly fitted or top-dose-only effect, or another doubt; inactive = no such curve, though single readings can be large; an effect the other way counts as inactive or inconclusive.

Chain of ATP-dependent 6-phosphofructokinase (Trypanosoma brucei brucei) (O15648 whole entry, looked up): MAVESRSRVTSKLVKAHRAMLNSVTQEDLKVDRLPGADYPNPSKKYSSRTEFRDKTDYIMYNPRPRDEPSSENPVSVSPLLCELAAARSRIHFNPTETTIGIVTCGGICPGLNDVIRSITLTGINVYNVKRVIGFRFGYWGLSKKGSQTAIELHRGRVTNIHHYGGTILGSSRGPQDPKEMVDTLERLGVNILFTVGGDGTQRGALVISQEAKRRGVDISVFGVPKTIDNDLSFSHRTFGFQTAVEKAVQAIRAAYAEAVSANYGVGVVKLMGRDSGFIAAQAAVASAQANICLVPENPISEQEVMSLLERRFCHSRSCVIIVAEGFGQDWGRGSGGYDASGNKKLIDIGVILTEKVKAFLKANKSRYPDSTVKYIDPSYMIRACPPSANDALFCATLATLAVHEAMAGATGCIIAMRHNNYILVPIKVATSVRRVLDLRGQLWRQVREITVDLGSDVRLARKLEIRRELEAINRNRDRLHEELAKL
Chain of Flap endonuclease 1 (Homo sapiens) (P39748 whole entry, looked up): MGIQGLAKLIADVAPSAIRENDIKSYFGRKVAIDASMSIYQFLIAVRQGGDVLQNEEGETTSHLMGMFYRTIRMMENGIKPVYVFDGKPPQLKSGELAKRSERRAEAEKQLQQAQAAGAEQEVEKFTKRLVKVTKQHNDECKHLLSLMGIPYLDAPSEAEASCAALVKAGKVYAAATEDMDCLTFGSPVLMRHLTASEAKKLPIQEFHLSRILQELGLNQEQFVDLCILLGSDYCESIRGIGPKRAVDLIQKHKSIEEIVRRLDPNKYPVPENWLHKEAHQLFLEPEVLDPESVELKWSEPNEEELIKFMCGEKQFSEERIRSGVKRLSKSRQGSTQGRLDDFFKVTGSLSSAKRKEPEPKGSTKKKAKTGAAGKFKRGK
Chain of Thioredoxin reductase 1, cytoplasmic (Rattus norvegicus) (O89049 whole entry, looked up): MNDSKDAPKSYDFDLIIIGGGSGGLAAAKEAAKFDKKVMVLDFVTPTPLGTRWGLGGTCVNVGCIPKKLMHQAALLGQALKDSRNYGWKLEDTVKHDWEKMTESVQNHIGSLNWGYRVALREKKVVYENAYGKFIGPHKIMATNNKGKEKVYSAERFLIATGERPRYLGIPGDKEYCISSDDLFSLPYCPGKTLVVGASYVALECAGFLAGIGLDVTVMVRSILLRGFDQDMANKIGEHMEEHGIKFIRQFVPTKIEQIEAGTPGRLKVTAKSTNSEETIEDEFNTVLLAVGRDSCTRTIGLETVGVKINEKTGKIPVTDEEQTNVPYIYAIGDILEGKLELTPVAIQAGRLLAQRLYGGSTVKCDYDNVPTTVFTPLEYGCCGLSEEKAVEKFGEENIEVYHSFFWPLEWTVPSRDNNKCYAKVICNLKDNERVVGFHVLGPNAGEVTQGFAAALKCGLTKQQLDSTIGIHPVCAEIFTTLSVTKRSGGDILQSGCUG
Chain of Chromobox protein homolog 1 (Homo sapiens) (P83916 whole entry, looked up): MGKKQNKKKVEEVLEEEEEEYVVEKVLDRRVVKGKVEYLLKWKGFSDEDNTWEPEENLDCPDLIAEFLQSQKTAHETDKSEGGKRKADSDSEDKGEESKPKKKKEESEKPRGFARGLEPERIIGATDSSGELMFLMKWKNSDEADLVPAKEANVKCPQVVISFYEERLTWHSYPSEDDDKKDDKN
Chain of M-phase phosphoprotein 8 (Homo sapiens) (Q99549 whole entry, looked up): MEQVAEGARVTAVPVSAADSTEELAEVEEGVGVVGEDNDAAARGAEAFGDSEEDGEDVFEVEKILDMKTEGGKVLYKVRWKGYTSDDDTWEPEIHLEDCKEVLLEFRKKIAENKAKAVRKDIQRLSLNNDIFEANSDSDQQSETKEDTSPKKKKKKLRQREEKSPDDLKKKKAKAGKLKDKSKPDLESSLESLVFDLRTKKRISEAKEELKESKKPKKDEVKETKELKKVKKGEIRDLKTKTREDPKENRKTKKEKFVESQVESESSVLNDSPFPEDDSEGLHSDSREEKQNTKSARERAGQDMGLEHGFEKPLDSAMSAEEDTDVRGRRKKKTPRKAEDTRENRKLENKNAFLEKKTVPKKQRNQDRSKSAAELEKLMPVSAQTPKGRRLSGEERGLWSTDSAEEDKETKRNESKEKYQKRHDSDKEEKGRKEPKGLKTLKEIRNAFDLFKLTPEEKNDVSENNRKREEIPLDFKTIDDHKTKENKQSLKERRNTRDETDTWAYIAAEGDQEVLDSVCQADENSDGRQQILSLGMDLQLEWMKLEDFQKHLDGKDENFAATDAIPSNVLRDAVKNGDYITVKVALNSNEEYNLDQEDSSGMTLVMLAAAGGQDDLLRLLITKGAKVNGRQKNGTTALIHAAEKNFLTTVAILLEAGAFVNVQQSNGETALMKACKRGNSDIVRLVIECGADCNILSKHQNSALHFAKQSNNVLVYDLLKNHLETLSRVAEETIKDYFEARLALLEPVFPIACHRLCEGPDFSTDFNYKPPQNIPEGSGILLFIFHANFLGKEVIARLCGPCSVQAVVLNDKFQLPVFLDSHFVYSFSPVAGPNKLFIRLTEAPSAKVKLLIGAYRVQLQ

Consider `CCN(CC)CCCC(C)Nc1ccnc2cc(Cl)ccc12` (stereo not drawn), for which the Potency result in assay [1] was “inactive”.
On the same count and under the same terms, for `Cc1[nH]c(=O)c(C#N)cc1-c1ccncc1` the value was “inactive”.
Take `Cc1cc2c(C(C)C)c(O)c(O)c(C=O)c2c(O)c1-c1c(C)cc2c(C(C)C)c(O)c(O)c(C=O)c2c1O`: the Potency is 14.7 µM (active) in [2]; 5.21 µM (active) in assay [3]; 15 µM (active) in [4]; 11.9 µM (active) in [5]; 15 µM (active) in assay [6]; 10 µM (active) in assay [7].
For `CC[C@@H](CO)NC(=O)[C@@H]1C=C2c3cccc4c3c(cn4C)C[C@H]2N(C)C1`, the compound was classed as inactive in [8], in assay [10], in assay [12] and in [13]. Besides, the Potency result in assay [2], in [9], in assay [3], in assay [11] and in assay [6] was “inactive” throughout. In addition, the Potency in [4] is 10.6 µM (active).
Take `CC1=C(/C=C/C(C)=C/C=C/C(C)=C/C(=O)Nc2ccc(O)cc2)C(C)(C)CCC1`: the Potency result in assay [1] is “inactive”.
`COc1cc2nc(N3CCN(C(=O)C4COc5ccccc5O4)CC3)nc(N)c2cc1OC` (stereo not drawn): in assay [1], the Potency result was “inactive”.
For the compound `COc1ccc(C(CN(C)C)C2(O)CCCCC2)cc1` (stereo not drawn), the compound was classed as inactive in assay [8], in assay [14], in assay [10], in [12] and in [13]. Further, the Potency entry in assay [2], in assay [9], in assay [3], in assay [4], in [5] and in assay [6] was “inactive” throughout. The Potency result in [7] was “inactive”. The Potency in [11] is 5.36 µM (active).
On to `CN1CCN(C2=Nc3ccccc3Oc3ccc(Cl)cc32)CC1`, for which the Potency entry in assay [1] is “inactive”.
With `CC[C@@H](CO)NC(=O)[C@@H]1C=C2c3cccc4[nH]cc(c34)C[C@H]2N(C)C1`, the compound was called inactive in assay [8], in [14], in [10], in [12] and in assay [13]. The Potency result in assay [2] and in [9] was “inactive” each time.
For `O=C1c2c(O)ccc(O)c2C(=O)c2c(NCCNCCO)ccc(NCCNCCO)c21`, in [1], the Potency is 282 nM (active).
In the case of `CC12CC3CC(C)(C1)CC(N)(C3)C2`, the Potency result in assay [15], in assay [1] and in assay [5] was “inactive” throughout.
`CC(C(=O)O)c1cccc(C(=O)c2ccccc2)c1` (stereo not drawn): in assay [1], the Potency result is “inactive”.
Same read-out and setting: for `CNC1(C)C2CCC(C2)C1(C)C` (stereo not drawn) the value was “inactive”; for `CC(C)(C(=O)O)c1ccc(C(O)CCCN2CCC(C(O)(c3ccccc3)c3ccccc3)CC2)cc1` (stereo not drawn), “inactive”.
Turning to `CC(C)NCC(O)COc1ccc(CCOCC2CC2)cc1` (stereo not drawn), the Potency result in assay [1] is “inactive”.
In the case of `Cc1cccc(C)c1NC(=O)CN1CCCC1=O`, the call in assay [8], in assay [14], in [10], in [12] and in [13] was inactive. Further, the Potency entry in assay [2], in assay [9], in assay [3], in assay [11], in assay [4] and in [5] was “inactive” each time. Besides, the Potency entry in [6] and in [7] was “inactive” in each case.
Consider `CN(C)CCOC(C)(c1ccccc1)c1ccccn1` (stereo not drawn), for which the Potency result in assay [1] is “inactive”.
Consider `CC(O)(CS(=O)(=O)c1ccc(F)cc1)C(=O)Nc1ccc(C#N)c(C(F)(F)F)c1` (stereo not drawn), for which the call in [8], in [14], in assay [10], in assay [12] and in assay [13] was inactive. Further, the Potency entry in [2], in assay [9], in [3], in assay [11], in assay [4] and in [5] was “inactive” throughout. The Potency result in [6] and in [7] was “inactive” throughout.
Consider `NC(=O)OCC(COC(N)=O)c1ccccc1`, for which the Potency entry in assay [1] is “inactive”.
For `CC(C)=CCOc1c2occc2cc2ccc(=O)oc12`, the outcome in [8], in assay [14], in assay [10], in [12] and in assay [13] was inactive. Moreover, the Potency entry in [2], in assay [9], in assay [3], in assay [4], in [5] and in assay [6] was “inactive” throughout.
